Experimental findings from PubChem BioAssay AID686979 (National Center for Advancing Translational Sciences (NCATS), 2013) are described below.

The campaign covered roughly 420,000 compounds. About 50,000 (12%) were called active. Inconclusive results (about 26%) are left out. The sample as a whole holds a higher share of actives than the screen did. Values without a mark were called inactive. Calls come from the whole dose curve; as a rule, active = well fitted inhibition curve with a large enough effect; inconclusive = small, poorly fitted or top-dose-only effect; inactive = flat fitted curve, though single readings scatter.
% is set by controls: 0 for no effect and ±100 for the full control effect; potency is the fitted concentration of half-maximal effect.

A short description of this assay: qHTS for Inhibitors of human tyrosyl-DNA phosphodiesterase 1 (TDP1): qHTS in cells in presence of CPT. Note: nearly all actives have a fitted effect of over 55% in size. The conditions noted are these: chicken DT40 Tdp1-/-;hTDP1 cells + 20 nM CPT, ATP luminescence, 48 h; series mostly up to 46.2 µM; activity change, negative = growth inhibition: at the top concentration. Put shortly:
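Chicken DT40 Tdp1-/- cells complemented with human TDP1, 400 cells/well, exposed to compounds plus 20 nM camptothecin for at least 48 h at 37 C; viability read as ATP content by CellTiter-Glo luminescence.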
(In general: In qHTS, concentration-response curves come from the screen itself.)
On to `O=S(=O)(NCCc1ccc(F)cc1)c1cccc2cccnc12`, for which the “activity change, negative = growth inhibition” value was -15.1%.
For `CC1CCCN(C(C(=O)Nc2ccc(C(C)C)cc2)c2ccc3c(c2)OCO3)C1` (configuration not stated), the Potency is 18.4 µM (active).
On to `CCC(C(=O)NC1CCCC1)N(C(=O)Cn1nnc(-c2ccc(C)o2)n1)c1ccc(OC)c(OC)c1` (configuration not stated), for which the “activity change, negative = growth inhibition” value was 4.9%.
Regarding `O=C(NCc1ccc(Cl)cc1)c1ccc2c(c1)nnn2C1CCCC1`, the “activity change, negative = growth inhibition” value was -26.8%.
`COc1cccc(N(CC(=O)NC2CCCC2)C(=O)CCCC(=O)Nc2ccccn2)c1`: the “activity change, negative = growth inhibition” value is -0.665%.
Same read-out and setting: next, `Cc1cc(-c2ccccc2)nc(N2CCC(C(=O)NC34CC5CC(CC(C5)C3)C4)CC2)n1`: -20%; `COc1cc([N+](=O)[O-])ccc1NC(=S)N1CCN(c2ccccn2)CC1`: -24.2%.
Turning to `CCCc1nc2ccccc2c(C(=O)OCc2nnc(-c3cc(OC)c(OC)c(OC)c3)o2)c1CC`, the Potency was 16.4 µM (active).
Take `CS(=O)(=O)c1ccc2nc(NC(=O)C3C4C=CC(C4)C3C(=O)O)sc2c1` (configuration not stated): the “activity change, negative = growth inhibition” value is -6.9%.
As to `CCOC(=O)CCC(NC(=O)c1ccc(CNc2nc3cc(C(F)(F)F)ccc3nc2C(=O)OCC)cc1)C(=O)OCC` (configuration not stated), the “activity change, negative = growth inhibition” value is -2.32%.
As to `COc1ccc(-c2c(NC(=O)c3ccco3)oc3ccc(Cl)cc3c2=O)cc1`, the “activity change, negative = growth inhibition” value is -6.75%.
Same read-out and setting: next, `O=C(NCCCN1CCCCC1)c1ccc2c(c1)NC(=O)C(N1CCOCC1)S2` (configuration not stated): -21.2%; `Cc1ccc2c(c1)N(C(=O)CCC(=O)NCc1ccccc1F)CC(C)O2` (configuration not stated): -28.3%; `CCOC(=O)N1CCN(Cc2ccc3c(c2)CN(C(=O)c2cccc(-n4cccn4)c2)CCO3)CC1`: -11.3% [at 9.04 µM].
In the case of `O=C(NNC(=S)Nc1ccc(F)cc1)[C@H]1C[C@@H]1c1ccccc1`, the “activity change, negative = growth inhibition” value was -0.703%.
As for `COc1cccc(C(=O)NC2(C(F)(F)F)C(=O)Nc3c2c(=O)[nH]c(=O)n3-c2ccc(C)cc2)c1` (configuration not stated), the Potency was 25.9 µM (active).
Regarding `Cc1ccc(S(=O)(=O)N(C)C)cc1NC(=O)c1ccc(-n2cncn2)c([N+](=O)[O-])c1`, the “activity change, negative = growth inhibition” value was -3.09%.
The same measure, in the same setting: the value for `O=C(O)c1ccc2c(=O)n3c(nc2c1)/C(=C/c1ccc(Cl)c([N+](=O)[O-])c1)CC3` was 8.58%.
As to `O=C(OCC(=O)N1CCc2ccccc21)c1ccc([N+](=O)[O-])cc1`, the Potency is 20.6 µM (active).
Same read-out and setting: next, `CC1CCCN(CC(=O)Nc2cc(Cl)ccc2Oc2ccccc2)C1` (configuration not stated): 25.9 µM (active).
Take `Cc1csc(SCC(=O)Nc2ccc(C)c(S(=O)(=O)N(C)C)c2)n1`: the “activity change, negative = growth inhibition” value was -44.9%.
Consider `COc1cc(OC)cc(C(=O)NCCSCc2ccc(Cl)cc2)c1`, for which the “activity change, negative = growth inhibition” value is -3.77%.
`O=C1c2ccccc2NC(c2ccccc2O)N1NS(=O)(=O)c1ccccc1` (configuration not stated): the “activity change, negative = growth inhibition” value is -5.28%.
The same measure, in the same setting: next, `Cc1sc(C2C(C#N)=C(N)N(c3cccc(Cl)c3)C3=C2C(=O)CCC3)cc1CN1CCOCC1` (configuration not stated): -13.7%; `COc1cc2c(cc1OC)C(c1ccccc1Br)NC(=O)C2` (configuration not stated): -11.7%.
Turning to `Cc1ccc(-n2nc(CO)c(C(=O)NCCc3ccccc3)n2)cc1`, the “activity change, negative = growth inhibition” value is 8.8%.
Turning to `COc1ccc(-c2[nH]c3c(c2-c2c(-n4cccc4)n(C)c(=O)n(C)c2=O)c(=O)n(C)c(=O)n3C)cc1`, the “activity change, negative = growth inhibition” value was -19.5%.
Regarding `O=C(NCCc1ccccn1)c1cc(-c2ccc(Cl)cc2)nc2ccccc12`, the Potency is 13 µM (active).
For `COc1cccc(NC(=S)NCc2ccco2)c1`, the “activity change, negative = growth inhibition” value was -15.7%.
Regarding `Cc1cc(C)cc(NS(=O)(=O)c2ccc(F)cc2)c1`, the “activity change, negative = growth inhibition” value is -0.189%.
Still for that read-out and setting: the value for `O=c1[nH]c2ccccc2s1` was -3.32%.
As for `COC(=O)c1c(C)[nH]c(C(=O)NCCc2ccc(S(N)(=O)=O)cc2)c1C`, the “activity change, negative = growth inhibition” value was -0.0885%.
Take `CCOc1ccc(NS(=O)(=O)c2ccc(C(=O)NCC(c3ccccc3OC)N3CCCC3)cc2)cc1` (configuration not stated): the Potency was 29.1 µM (active).
On to `CCOC(=O)C1CCN(C(=O)Cn2nc(C)c3c(C)n(-c4ccccc4)nc3c2=O)CC1`, for which the “activity change, negative = growth inhibition” value was -18%.
With `O=C(NC1=NCCS1)c1ccc(Cl)s1`, the “activity change, negative = growth inhibition” value was -8.25%.
Still for that read-out and setting: next, `CC(=O)Nc1ccc(CN2CCC(Oc3ccc(C(=O)N4CCCC4)cc3)CC2)cc1`: -13.6%.
In the case of `CCN(CC)CCN(C(=O)c1ccc(S(=O)(=O)N2CCOCC2)cc1)c1nc2cc3c(cc2s1)OCCO3`, the “activity change, negative = growth inhibition” value was -18.7%.
As for `CCc1nnc(NC(=O)c2cc(S(=O)(=O)N3CCCCC3)ccc2C)s1`, the “activity change, negative = growth inhibition” value is -3.57%.
As for `O=C(Nc1ccc(F)cc1)C(CCc1ccccc1)N1CCN(CC(=O)N2CCCC2)CC1` (configuration not stated), the “activity change, negative = growth inhibition” value was -16.7%.
Same read-out and setting: the value for `CCOC(=O)CN1CCC(c2ccccc2)CC1` was -1.52%; that for `O=C(COC(=O)c1ncc(Cl)c(Cl)c1Cl)NC1CCS(=O)(=O)C1` (configuration not stated) was -5.28%; that for `Cc1ccc2c(c1)N(CC(=O)N1CCOCC1)C(=O)CO2` was 18.3%.
With `COc1ccccc1CC(=O)Nc1ccc([N+](=O)[O-])cc1OC`, the “activity change, negative = growth inhibition” value is -27.9%.
For `CNN/C(N=Cc1ccc([N+](=O)[O-])s1)=N\S(=O)(=O)c1cc(C)c(Cl)cc1SCc1ccccc1`, the Potency was 1.16 µM (active).
As to `S=c1[nH]nc(-c2cccnc2)n1/N=C/C(Cl)=C\c1ccccc1`, the Potency was 20.6 µM (active).
As to `Cc1cc(NC(=O)Nc2ccc(Cl)cc2)n(-c2ccccc2)n1`, the “activity change, negative = growth inhibition” value was 1.8%.
Turning to `Nc1nnc(SCC(=O)NCC(=O)Nc2ccc(F)c(F)c2F)s1`, the “activity change, negative = growth inhibition” value is -26.3%.
Consider `Cc1ccc2nc(COc3cccc(NC(=O)Nc4ccc(C)c(Cl)c4)c3)cc(=O)n2c1`, for which the “activity change, negative = growth inhibition” value is -18.2%.
Turning to `Cn1c(=O)c2c(nc(SCCNS(=O)(=O)c3ccccc3)n2C)n(C)c1=O`, the “activity change, negative = growth inhibition” value was -26.8%.
Take `COc1ccc(N(CC(=O)NC2CCCC2)C(=O)CS(=O)CC(=O)Nc2ccc3c(c2)OCO3)cc1` (configuration not stated): the “activity change, negative = growth inhibition” value is -3.24%.
Same read-out and setting: next, `CCN(CC)c1ccc(C(=O)Nn2c(C)nc3ccccc3c2=O)cc1`: -17.4%.
As for `Cc1ccc(/C=N/NC(=S)NC2CCCCC2)o1`, the Potency was 14.6 µM (active).
